Test results published in PubChem BioAssay (NCI).
Compounds without any hit were thinned out: in the full panel of roughly 83,000, 20% have a hit.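 Results are percent growth after 48 hours of single-concentration exposure. 100 means growth as in untreated cells, lower positive values show inhibition; negative values down to -100 show cell death.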 Calls of active or inactive are those of the source. The calls were made as follows: active = growth percent below 10; inactive = the rest.

What was measured:
Assay in all cases: NCI-60 one-dose screen, 48 h (100 = growth as untreated, 0 = no growth, -100 = all killed)
NCI-H23 lung = system: NCI-H23 lung
NCI-H226 lung = system: NCI-H226 lung
NCI-H322M lung = conditions: 10 µM unless noted
HOP-62 NSCLC = system: HOP-62 NSCLC
NCI-H460 lung = system: NCI-H460 lung
HOP-92 NSCLC = system: HOP-92 NSCLC
NCI-H522 lung = system: NCI-H522 lung
A549/ATCC NSCLC = system: A549/ATCC NSCLC
786-0 renal = system: 786-0 renal
DU-145 prostate = system: DU-145 prostate
K-562 leukemia = system: K-562 leukemia
MALME-3M melanoma = system: MALME-3M melanoma
MDA-MB-231 breast = system: MDA-MB-231 breast
RXF 393 renal = system: RXF 393 renal
SF-268 CNS = system: SF-268 CNS
SF-295 CNS = system: SF-295 CNS
SF-539 CNS = system: SF-539 CNS
UACC-257 melanoma = system: UACC-257 melanoma
M14 melanoma = system: M14 melanoma
COLO 205 colon = system: COLO 205 colon

Measured: growth

COc1ccc(C(=O)/C=C/c2ccc(OCc3ccc(Cl)cc3)cc2)cc1OC
inactive: NCI-H23 lung; 10 µM 84.1% | NCI-H23 lung; 100 µM 29.2% | NCI-H226 lung; 10 µM 87.1% | NCI-H322M lung 40.4% [100 µM] | HOP-62 NSCLC; 10 µM 104% | NCI-H460 lung; 10 µM 95.3% | HOP-92 NSCLC; 10 µM 104% | HOP-92 NSCLC; 100 µM 12.5% | NCI-H522 lung; 10 µM 82.5% | A549/ATCC NSCLC; 10 µM 85.9% | A549/ATCC NSCLC; 100 µM 13.7% | 786-0 renal; 10 µM 106% | DU-145 prostate; 10 µM 95.2% | DU-145 prostate; 100 µM 14.9% | K-562 leukemia; 10 µM 67.9% | K-562 leukemia; 100 µM 52.2% | MALME-3M melanoma; 10 µM 110% | MDA-MB-231 breast; 10 µM 110% | RXF 393 renal; 10 µM 110% | SF-268 CNS; 10 µM 100% | SF-268 CNS; 100 µM 14% | SF-295 CNS; 10 µM 98.4% | SF-295 CNS; 100 µM 16.2% | SF-539 CNS; 10 µM 106% | SF-539 CNS; 100 µM 32.5% | UACC-257 melanoma; 10 µM 94.3% | UACC-257 melanoma; 100 µM 35.4% | M14 melanoma; 10 µM 95.9% | M14 melanoma; 100 µM 54.4%
active: NCI-H226 lung; 100 µM -7.94% | HOP-62 NSCLC; 100 µM 5.95% | NCI-H460 lung; 100 µM 6.18% | NCI-H522 lung; 100 µM 2.45% | 786-0 renal; 100 µM -13.2% | MALME-3M melanoma; 100 µM -19.5% | MDA-MB-231 breast; 100 µM -22.5% | RXF 393 renal; 100 µM -2.05%

CC(=O)/C=C/c1ccc(N(CCO)Cc2ccc(C(C)(C)C)cc2)cc1
active: NCI-H23 lung; 100 µM -70.7% | NCI-H226 lung; 100 µM -78.1% | NCI-H322M lung -98.7% [100 µM] | HOP-62 NSCLC; 100 µM -92.7% | NCI-H460 lung; 100 µM -86% | HOP-92 NSCLC; 100 µM -94.5% | NCI-H522 lung; 100 µM -71% | A549/ATCC NSCLC; 100 µM -99.3% | 786-0 renal; 100 µM -93.4% | COLO 205 colon; 100 µM -76.6% | DU-145 prostate; 100 µM -99.7% | K-562 leukemia; 100 µM -49.3% | MALME-3M melanoma; 100 µM -85.8% | MDA-MB-231 breast; 100 µM -90.4% | RXF 393 renal; 100 µM -75.9% | SF-268 CNS; 100 µM -82.2% | SF-295 CNS; 100 µM -84.9% | SF-539 CNS; 100 µM -96.4% | UACC-257 melanoma; 100 µM -79.5% | M14 melanoma; 100 µM -84.9%
inactive: NCI-H23 lung; 10 µM 75.5% | NCI-H226 lung; 10 µM 72.9% | HOP-62 NSCLC; 10 µM 78.6% | NCI-H460 lung; 10 µM 74.4% | HOP-92 NSCLC; 10 µM 54.7% | NCI-H522 lung; 10 µM 70.1% | A549/ATCC NSCLC; 10 µM 66.3% | 786-0 renal; 10 µM 87.5% | COLO 205 colon; 10 µM 90.1% | DU-145 prostate; 10 µM 78% | K-562 leukemia; 10 µM 54.6% | MALME-3M melanoma; 10 µM 84.5% | MDA-MB-231 breast; 10 µM 77.5% | RXF 393 renal; 10 µM 87.5% | SF-268 CNS; 10 µM 78.9% | SF-295 CNS; 10 µM 63.5% | SF-539 CNS; 10 µM 86.9% | UACC-257 melanoma; 10 µM 80.8% | M14 melanoma; 10 µM 69.4%

Cc1ccc(NC(=O)c2sc3nc(C)c(C(=O)c4ccccc4)cc3c2N)cc1
inactive: NCI-H23 lung; 10 µM unless noted 96.2% | NCI-H226 lung; 10 µM unless noted 99.9% | NCI-H322M lung 92.2% | HOP-62 NSCLC; 10 µM unless noted 90.7% | NCI-H460 lung; 10 µM unless noted 65.7% | HOP-92 NSCLC; 10 µM unless noted 80% | NCI-H522 lung; 10 µM unless noted 88.2% | A549/ATCC NSCLC; 10 µM unless noted 44.1% | 786-0 renal; 10 µM unless noted 91.9% | COLO 205 colon; 10 µM unless noted 98.5% | DU-145 prostate; 10 µM unless noted 95.4% | K-562 leukemia; 10 µM unless noted 55.7% | MALME-3M melanoma; 10 µM unless noted 87.6% | MDA-MB-231 breast; 10 µM unless noted 92% | RXF 393 renal; 10 µM unless noted 98.8% | SF-268 CNS; 10 µM unless noted 91.1% | SF-295 CNS; 10 µM unless noted 73.1% | SF-539 CNS; 10 µM unless noted 94.8% | UACC-257 melanoma; 10 µM unless noted 94.9% | M14 melanoma; 10 µM unless noted 82.7%

CC(=O)/C=C/c1ccc(OCc2ccc(Cl)cc2)cc1
inactive: NCI-H23 lung; 10 µM 90.9% | NCI-H23 lung; 100 µM 37.1% | NCI-H226 lung; 10 µM 100% | NCI-H226 lung; 100 µM 49.6% | NCI-H322M lung 52.5% [100 µM] | HOP-62 NSCLC; 10 µM 110% | HOP-62 NSCLC; 100 µM 44.9% | NCI-H460 lung; 10 µM 101% | NCI-H460 lung; 100 µM 26.1% | HOP-92 NSCLC; 10 µM 91.8% | HOP-92 NSCLC; 100 µM 11% | NCI-H522 lung; 10 µM 90.4% | A549/ATCC NSCLC; 10 µM 75.9% | A549/ATCC NSCLC; 100 µM 34.1% | 786-0 renal; 10 µM 88.1% | 786-0 renal; 100 µM 51.2% | DU-145 prostate; 10 µM 96.6% | DU-145 prostate; 100 µM 52.9% | K-562 leukemia; 10 µM 79.1% | K-562 leukemia; 100 µM 26.1% | MALME-3M melanoma; 10 µM 110% | MDA-MB-231 breast; 10 µM 117% | RXF 393 renal; 10 µM 105% | RXF 393 renal; 100 µM 55.5% | SF-268 CNS; 10 µM 101% | SF-268 CNS; 100 µM 52.3% | SF-295 CNS; 10 µM 99.1% | SF-295 CNS; 100 µM 39.9% | SF-539 CNS; 10 µM 109% | SF-539 CNS; 100 µM 44.4% | UACC-257 melanoma; 10 µM 86.6% | M14 melanoma; 10 µM 98.2% | M14 melanoma; 100 µM 36.1%
active: NCI-H522 lung; 100 µM -3.06% | MALME-3M melanoma; 100 µM -1.84% | MDA-MB-231 breast; 100 µM 9.42% | UACC-257 melanoma; 100 µM -1.1%

COc1ccccc1/C=C1\COc2ccc(O)cc2C1=O
inactive: NCI-H23 lung; 10 µM unless noted 101% | NCI-H226 lung; 10 µM unless noted 102% | NCI-H322M lung 104% | HOP-62 NSCLC; 10 µM unless noted 101% | NCI-H460 lung; 10 µM unless noted 93.3% | HOP-92 NSCLC; 10 µM unless noted 103% | NCI-H522 lung; 10 µM unless noted 24.6% | A549/ATCC NSCLC; 10 µM unless noted 84.6% | 786-0 renal; 10 µM unless noted 97.2% | COLO 205 colon; 10 µM unless noted 87.6% | DU-145 prostate; 10 µM unless noted 96.4% | MALME-3M melanoma; 10 µM unless noted 79.9% | MDA-MB-231 breast; 10 µM unless noted 121% | RXF 393 renal; 10 µM unless noted 92.1% | SF-268 CNS; 10 µM unless noted 83.9% | SF-295 CNS; 10 µM unless noted 104% | SF-539 CNS; 10 µM unless noted 92.5% | UACC-257 melanoma; 10 µM unless noted 95.2% | M14 melanoma; 10 µM unless noted 77.8%
active: K-562 leukemia; 10 µM unless noted 6.88%
